Measured values as given in PubChem BioAssay AID1159580 (chemical genetic matrix, 2015).
The whole screen tested about 5,500 compounds, of which about 2,000 (36%) were called active. Another 18% or so got no clear call; they are omitted. No stated cut-off is given here; in the data, active means normalized growth mostly below about 0.91 (no sharp cut-off); inconclusive means no clear call, values can overlap the other calls; inactive means mostly above about 0.92. Some of the results follow.

Assay: chemical genetic growth profiling, strain panel (AID 1159580);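 further: tested at 20 µM; growth read once vehicle control cultures reached saturation at 30 °C; 1 = growth at the plate median or of vehicle wells; lower values mean less growth of the strain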
Settings: S. cerevisiae deletion strains, growth OD

Measured: normalized growth

O=C(O[C@@H]1Cc2c(O)cc(O)cc2O[C@@H]1c1cc(O)c(O)c(O)c1-c1c([C@H]2Oc3cc(O)cc(O)c3C[C@H]2O)cc(O)c(O)c1O)c1cc(O)c(O)c(O)c1
active: locus YAL013W, strain DEP1, active compounds read low 0.0787 | locus YBR229C, strain ROT2, active compounds read low 0.387 | locus YBR231C, strain swc5, active compounds read low 0.873 | locus YCL029C, strain bik1, active compounds read low 0.643 | locus YDL035C, strain GPR1, active compounds read low 0.0755 | locus YDL074C, strain BRE1, active compounds read low 0.204 | locus YDL101C, strain DUN1, active compounds read low 0.113 | locus YDL134C, strain PPH21, active compounds read low 0.09 | locus YDL192W, strain arf1, active compounds read low 0.553 | locus YDR069C, strain doa4, active compounds read low 0.893 | locus YDR101C, strain arx1, active compounds read low 0.772 | locus YDR159W, strain sac3, active compounds read low 1.14 [resistant] | locus YDR162C, strain NBP2, active compounds read low 0.0726 | locus YDR318W, strain mcm21, active compounds read low 0.61 | locus YDR388W, active compounds read low 0.737 | locus YDR502C, strain sam2, active compounds read low 0.362 | locus YER015W, strain faa2, active compounds read low 0.892 | locus YER155C, strain BEM2, active compounds read low 0.523 | locus YER167W, strain BCK2, active compounds read low 0.295 | locus YGL086W, strain mad1, active compounds read low 0.308 | locus YGL248W, strain PDE1, active compounds read low 0.146 | locus YGR078C, strain PAC10, active compounds read low 0.414 | locus YGR135W, strain pre9, active compounds read low 0.429 | locus YGR229C, strain SMI1, active compounds read low 0.0837 | locus YGR252W, strain gcn5, active compounds read low 0.516 | locus YHR027C, strain rpn1, active compounds read low 0.911 | locus YHR030C, strain SLT2, active compounds read low 0.219 | locus YHR079C, strain IRE1 (second series), active compounds read low 0.626 | locus YHR094C, strain hxt1, active compounds read low 0.888 | locus YHR129C, strain ARP1, active compounds read low 0.205 | locus YHR200W, strain rpn10, active compounds read low 0.569 | locus YIL066C, strain RNR3, active compounds read low 0.0703 | locus YIL073C, strain SPO22, active compounds read low 0.15 | locus YIR030C, strain dcg1, active compounds read low 0.863 | locus YJL095W, strain BCK1, active compounds read low 0.107 | locus YJL134W, strain LCB3, active compounds read low 0.432
inactive: locus YAL021C, strain ccr4, active compounds read low 0.962 | locus YAL026C, strain drs2, active compounds read low 0.965 | locus YAL030W, strain snc1, active compounds read low 1.01 | locus YBL061C, strain skt5, active compounds read low 0.997 | locus YBR009C, strain hhf1, active compounds read low 0.979 | locus YBR021W, strain FUR4, active compounds read low 1.03 | locus YBR023C, strain chs3, active compounds read low 0.936 | locus YBR171W, strain sec66, active compounds read low 1.02 | locus YBR279W, strain paf1, active compounds read low 0.978 | locus YCL011C, strain gbp2, active compounds read low 0.988 | locus YCL016C, strain dcc1, active compounds read low 0.988 | locus YCL061C, strain MRC1, active compounds read low 0.993 | locus YCL069W, strain vba3, active compounds read low 1.01 | locus YCR088W, strain abp1, active compounds read low 1.03 | locus YDL005C, strain med2, active compounds read low 1.03 | locus YDL040C, strain nat1, active compounds read low 1 | locus YDL185W, strain tfp1, active compounds read low 0.928 | locus YDR001C, strain nth1, active compounds read low 1.03 | locus YDR137W, strain rgp1, active compounds read low 0.984 | locus YDR195W, strain ref2 1.07 | locus YDR297W, strain sur2, active compounds read low 0.981 | locus YDR334W, strain swr1, active compounds read low 0.985 | locus YDR335W, strain msn5, active compounds read low 0.979 | locus YDR392W, strain spt3, active compounds read low 1.02 | locus YEL003W, strain gim4, active compounds read low 0.968 | locus YEL037C, strain rad23, active compounds read low 1 | locus YEL061C, strain CIN8 (second series), active compounds read low 1.02 | locus YER016W, strain bim1, active compounds read low 1.01 | locus YER110C, active compounds read low 0.992 | locus YER111C, strain swi4, active compounds read low 0.963 | locus YER155C, strain BEM2 (second series), active compounds read low 1.03 | locus YFR010W, strain ubp6, active compounds read low 0.986 | locus YGL078C, strain dbp3, active compounds read low 0.983 | locus YGL167C, strain pmr1, active compounds read low 1 | locus YGL173C, strain kem1, active compounds read low 0.961 | locus YGL227W, strain vid30, active compounds read low 1.04 | locus YGL240W, strain doc1, active compounds read low 1.09 | locus YGL253W, strain hxk2, active compounds read low 1.01 | locus YHR013C, strain ard1, active compounds read low 0.937 | locus YHR142W, strain chs7, active compounds read low 0.969 | locus YIL125W, strain kgd1, active compounds read low 1.02 | locus YJL092W, strain hpr5, active compounds read low 1.03 | locus YJL095W, strain BCK1 (second series), active compounds read low 0.991 | locus YJL115W, strain asf1, active compounds read low 1.03 | locus YJL129C, strain trk1, active compounds read low 1.06 | locus YJL154C, strain vps35, active compounds read low 1.02 | locus YJL164C, strain tpk1, active compounds read low 0.941 | locus YJL166W, strain qcr8, active compounds read low 0.984 | locus YJL168C, strain set2, active compounds read low 0.934
